Common to all, as to experiment: NCI-60 one-dose screen, 48 h (100 = growth as untreated, 0 = no growth, -100 = all killed)
Holding throughout (conditions): 10 µM unless noted

Assay [1] concerns NCI-H23 lung.
Assay [2] concerns NCI-H226 lung.
For assay [3], the system named is HOP-62 NSCLC.
Assay [4] relates to NCI-H460 lung.
In assay [5] the test system is HOP-92 NSCLC.
Assay [6] deals with NCI-H522 lung.
Assay [7] relates to A549/ATCC NSCLC.
Assay [8] deals with 786-0 renal.
Assay [9] has as its system COLO 205 colon.

About 83,000 compounds went through this panel and 20% of them were active in at least one assay; those are over-represented in the sample as a whole.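 96-well plates, one dose, 48 hours. Percent growth reported; active if below 10.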 A number with no mark means an inactive call. Activity calls are given as the source filed them.

Regarding `N#Cc1nc(-c2cccc(Br)c2)cc(-c2ccc(Nc3nc(N4CCCCC4)nc(N4CCCCC4)n3)cc2)c1N`, the growth in assay [1] is 13%; in assay [2], -73.7% (active); in [3], 18.5%; in [4], -21.8% (active); in [5], -69.4% (active); in [6], -64.6% (active). Further, the figures for the growth in assay [7], in assay [8] and in assay [9] were 21.9%, 6.82% (active) and -57.7% (active), respectively.

`Cc1cc(N=Nc2ccc(-c3ccc(N=Nc4ccc(O)c(C(=O)O)c4)cc3)cc2)c(N)c(N=Nc2ccc(C(=O)O)cc2)c1N`: the growth is 93.4% in assay [1]; 92.4% in assay [2]; 99.7% in assay [3]; 117% in assay [4]; 71.8% in assay [5]; 85.2% in [6]. Moreover, the figures for the growth in assay [7], in assay [8] and in assay [9] were 102%, 84.4% and 108%, respectively.

On to `CCCCN(CCCC)CCC(O)c1cc2ccc(C(F)(F)F)cc2c2cc(C(F)(F)F)ccc12` (stereo unspecified), for which the growth was 43.1% in assay [1]; 83.1% in assay [2]; 79.1% in [3]; 5.31% (active) in [4]; -4.55% (active) in assay [5]; 3.17% (active) in assay [6]. Further, the growth in assay [7] was 64.8%; in assay [8], 42.4%; in assay [9] it was 33.3%.

Regarding `CC(C)CC(NC(=O)OCC1c2ccccc2-c2ccccc21)C(=O)O` (stereo unspecified), the growth in assay [1] was 101%; in assay [2], 102%; in [3], 103%; in assay [4], 115%; in assay [6], 96.6%; in assay [7] it was 95.1%. In addition, the growth was 98% in assay [8] and 111% in assay [9].

On to `COc1cccc(Cn2c(-c3nonc3NC(C)=O)nc3ccccc32)c1`, for which the growth in assay [1] was 39.8%; in assay [2], 60.9%; in assay [3] it was 38.9%; in assay [4] it was 20.7%; in [5], 29.6%; in assay [6] it was -20.6% (active). The growth in assay [7] was 41.4%; in assay [8], 45.8%; in assay [9] it was 23.8%.

For the molecule `CCCCn1c(-c2ccc(F)cc2)nc2cc(OC)c(OC)cc2c1=O`, the growth in [1] was 101%; in [2] it was 93.8%; in [3] it was -11.2% (active); in assay [4], 112%; in [5] it was 66.1%; in assay [6] it was 93.7%. Also, the figures for the growth in assay [7] and in assay [9] were 19.7% and 121%, respectively.

For the molecule `O=C(NC1CC1)c1ccc(-c2nc3ccc4[nH]ncc4c3c3c2CCCC3)cc1`, the growth is 53.3% in [1]; 44.7% in assay [2]; 28.9% in assay [3]; 41.7% in [4]; 18.9% in [6]; 26.3% in [7]. Further, the growth in assay [8] is 42.1%; in [9], 23.6%.

Regarding `Brc1ccccc1Cn1c(-c2cncs2)nc2ccccc21`, the growth was 85.4% in [1]; 70.5% in assay [2]; 76% in [3]; 80.8% in assay [4]; 0.748% (active) in assay [5]; 66.8% in assay [6]. In addition, the growth is 82.7% in assay [7], 90.6% in assay [8] and 84.9% in assay [9].

In the case of `CCCCn1c(C)nc2cc(Nc3nc(Cl)nc4nc[nH]c34)ccc21`, the growth is 77.9% in [1]; 75% in assay [2]; 66% in assay [3]; 84.7% in assay [4]; -1.07% (active) in [5]; 78.9% in assay [6]. Moreover, the growth in assay [7] was 85%; in assay [8] it was 76.4%; in [9] it was 89.7%.

Regarding `C/C(CC(=O)NNc1ccc([N+](=O)[O-])cc1)=N\Nc1ccc([N+](=O)[O-])cc1`, the growth in assay [1] was 87.5%; in assay [2], 96.2%; in assay [3] it was 83%; in assay [4], 27.9%; in assay [5] it was 90.5%; in assay [6], 60.8%. For the same molecule, the growth in assay [7] was 56.1%; in assay [8] it was 55.3%; in [9], 48.8%.

Take `COc1cccc(NC(=O)c2c(-c3ccccc3)c(-c3ccccc3)n[nH]c2=O)c1`: the growth is 101% in assay [1]; 100% in assay [2]; 102% in [3]; 98% in assay [4]; 112% in [5]; 89.2% in assay [6]. For the same molecule, the growth is 100% in assay [7], 97.6% in [8] and 110% in [9].

Consider `N#Cc1ccc(NC(=O)Nc2nc3ccc(OC(F)(F)F)cc3s2)cc1`, for which the growth in [1] is -22.1% (active); in [2], 12.7%; in [3] it was 3.68% (active); in assay [4], -3.29% (active); in assay [5] it was -13.1% (active); in assay [6] it was -33.5% (active). Moreover, the growth in assay [7] was 3.01% (active); in [8], -12.6% (active).

Consider `COc1cccc2nc(Nc3cccc(NC(=O)c4cc(N5CCOCC5)cc(C(F)(F)F)c4)c3)ccc12`, for which the growth in [1] was 78.4%; in assay [2], 47.8%; in [3] it was 78.6%; in [4], 49.2%; in assay [5], 47.9%; in assay [6], 81.3%. For the same molecule, the results for the growth in [7], in assay [8] and in assay [9] were 37.3%, 65.8% and 62.5%, respectively.

`Nc1nc2c(c3ncccc13)C(c1ccccc1)Cc1ncccc1-2` (stereo unspecified): the growth in assay [1] was 83.3%; in assay [2], 88.4%; in assay [3] it was 72.1%; in [4], 92%; in assay [5], 96.1%; in [6], 42.9%. In addition, the results for the growth in [7], in assay [8] and in [9] were 72.3%, 104% and 87.8%, respectively.

For `[Ag].[Ag].[NH-]S(=O)(=O)c1ccc(N=Nc2cc(N=Nc3ccc(S([NH-])(=O)=O)cc3)c3c(NC(=O)C(Cl)Cl)cccc3c2OC(=O)C(Cl)Cl)cc1.[c-]1nccs1.[c-]1nccs1`, the growth is 93.8% in [1]; 90.8% in assay [2]; 78.9% in assay [3]; 56.7% in assay [4]; 60.7% in assay [5]; -86.4% (active) in assay [6]. Further, the growth in [7] was 83.5%; in assay [8], 106%; in assay [9], 6.93% (active).

The values above are taken from PubChem BioAssay (NCI).
